Our source for the relative enzymatic activity values is the supplement of paper PMC9446081.

± gives the standard deviation of the averaged measurements.

The target in the assay is T1, MurF (UniProt P11880).
T1 sequence (whole entry): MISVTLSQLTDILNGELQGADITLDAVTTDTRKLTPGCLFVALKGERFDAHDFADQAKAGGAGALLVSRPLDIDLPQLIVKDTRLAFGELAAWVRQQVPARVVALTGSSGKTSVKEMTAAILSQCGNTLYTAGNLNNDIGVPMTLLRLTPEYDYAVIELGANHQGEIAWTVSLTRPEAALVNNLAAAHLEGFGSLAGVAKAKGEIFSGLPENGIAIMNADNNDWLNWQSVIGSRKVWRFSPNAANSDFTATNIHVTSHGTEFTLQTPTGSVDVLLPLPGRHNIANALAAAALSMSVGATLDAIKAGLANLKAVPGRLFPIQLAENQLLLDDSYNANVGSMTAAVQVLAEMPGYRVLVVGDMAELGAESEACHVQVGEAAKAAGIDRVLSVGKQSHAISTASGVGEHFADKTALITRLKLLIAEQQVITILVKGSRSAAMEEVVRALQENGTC
The experiment in a line: relative enzymatic activity vs untreated control (fraction); higher = less inhibition. The note with it: 100 µM; incubation time: 2 h at 37 C. Here is the method:
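In vitro enzymatic inhibition assays (ProFoldin kits) for 12 purified essential E. coli enzymes or complexes, each treated with 218 active antibacterial compounds at 100 µM for 2 h at 37°C. Read-outs were fluorescence or absorbance (phosphate detection, dye binding), converted to activity via standard curves and expressed relative to untreated DMSO controls.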
The compound `[O-][n+]1ccccc1[S][Zn][S]c1cccc[n+]1[O-]` came in with a relative enzymatic activity of 0.973 ± 0.15.
The value for `CN1C(=O)[C@]23CC4=CC=C[C@H](O)[C@H]4N2C(=O)[C@@]1(CO)SS3` was 0.973 ± 0.26.
The value for `CCCCCCCCCCCCCCCC[n+]1ccccc1` was 0.08 ± 0.011.
The value for `O=[N+]([O-])c1ccc(N(CCO)CCO)c2c1no[n+]2[O-]` was 0.923 ± 0.15.
Compound `Cc1nc2c(=O)n(C)c(=O)nc-2n(C)n1` registered a relative enzymatic activity of 0.965 ± 0.26.
Take `CNC1C(O)C(OC2C(N)CC(N)C(OC3OC(C(C)O)C(O)C(O)C3N)C2O)OCC1(C)O` (centres undefined): the relative enzymatic activity was 0.95 ± 0.18.
The result for `CCCCCCCCCCCCCCCC[n+]1ccccc1.[Cl-]` reads 0.0685 ± 0.0074; that for `CN(C)[C@@H]1C(=O)[C@H](C(N)=O)C(=O)[C@@]2(O)C(=O)[C@@H]3C(=O)c4c(O)cccc4[C@@](C)(O)[C@H]3C[C@@H]12`, 0.998 ± 0.19.
`CCn1cc(C(=O)[O-])c(=O)c2cc3c(cc21)OCO3.[K+]` returned a relative enzymatic activity of 0.962 ± 0.22.
In the case of `CC(=O)[O][Hg][c]1ccccc1`, the relative enzymatic activity stood at 1.08 ± 0.26.
For `CCCCCCCCCCCCCCCC[N+](C)(C)C.[Br-]`, the relative enzymatic activity came to 0.112 ± 0.021.
Take `O=[N+]([O-])C(Br)(CO)CO`: the relative enzymatic activity was found to be 0.946 ± 0.23.
The value for `Cc1c(N)nc([C@H](CC(N)=O)NC[C@@H](N)C(N)=O)nc1C(=O)N[C@H](C(=O)N[C@@H](C)[C@H](O)[C@@H](C)C(=O)N[C@@H](C(=O)NCCc1nc(-c2nc(C(=O)NCCC[S+](C)C)cs2)cs1)[C@@H](C)O)[C@@H](O[C@H]1O[C@H](CO)[C@H](O)[C@@H](O)[C@H]1O[C@H]1O[C@H](CO)[C@@H](O)[C@H](OC(N)=O)[C@@H]1O)c1c[nH]cn1` was 0.537 ± 0.75; that for `O=C1C=C2C(=CCOC2O)O1` (centres undefined) was 0.903 ± 0.18; that for `CC(=O)Oc1ccc(Cl)c2cccnc12` was 0.983 ± 0.21.
On to `Cn1ncnc2c(=O)n(C)c(=O)nc1-2`, for which the relative enzymatic activity worked out at 0.797 ± 0.21.
`COP(=S)(OC)Oc1cc(Cl)c(Cl)cc1Cl` had a relative enzymatic activity of 1.05 ± 0.2.
The result for `O=S(=O)(O)O.Oc1cccc2cccnc12` reads 0.951 ± 0.29; that for `CN(C)[C@@H]1C(=O)[C@@H](C(N)=O)C(=O)[C@@]2(O)C(=O)[C@H]3C(=O)c4c(O)ccc(Cl)c4[C@@](C)(O)[C@H]3C[C@@H]12`, 1.2 ± 0.021.
The value for `CN[C@H]1C[C@@H](N)[C@H](O)[C@@H](O[C@@H]2O[C@H](CO)[C@H](O)[C@@H]3O[C@@]4(O[C@H]23)O[C@H]([C@@H](N)CO)[C@H](O)[C@H](O)[C@H]4O)[C@@H]1O` was 1.17 ± 0.035.
The value for `Cc1c(N)nc([C@H](CC(N)=O)NC[C@@H](N)C(N)=O)nc1C(=O)N[C@H](C(=O)N[C@@H](C)[C@H](O)[C@@H](C)C(=O)N[C@@H](C(=O)NCCc1nc(-c2nc(C(=O)NCCC[S+](C)C)cs2)cs1)[C@@H](C)O)[C@@H](O[C@H]1O[C@H](CO)[C@H](O)[C@@H](O)[C@H]1O[C@H]1O[C@H](CO)[C@@H](O)[C@H](OC(N)=O)[C@@H]1O)c1cnc[nH]1` was 1.15 ± 0.074; that for `Oc1cc(Cl)ccc1Oc1ccc(Cl)cc1Cl` was 1.12 ± 0.27; that for `CN(C)[C@@H]1C(=O)C(C(N)=O)=C(O)[C@@]2(O)C(O)=C3C(=O)c4c(O)cccc4[C@](C)(O)[C@H]3C[C@@H]12` was 0.983 ± 0.2.
Compound `C[CH2][Hg][S]c1ccccc1C(=O)[O-].[Na+]` registered a relative enzymatic activity of 0.982 ± 0.28.
